Assay results from PubChem BioAssay AID1159580 (chemical genetic matrix, 2015).
Values joined by “and” are separate entries in the source; they are usually repeats but may differ in a detail not shown here. Equal entries are not always repeated. About 2,000 (36%) of roughly 5,500 compounds were called active. Inconclusive results (about 18%) are left out. No stated cut-off is given here; in the data, active means normalized growth mostly below about 0.91 (no sharp cut-off); inconclusive means no clear call, values can overlap the other calls; inactive means mostly above about 0.92. This is one part of the list.

Experiment: chemical genetic growth profiling, strain panel (AID 1159580);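 further: tested at 20 µM; growth read once vehicle control cultures reached saturation at 30 °C; 1 = growth at the plate median or of vehicle wells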
Settings: S. cerevisiae deletion strains, growth OD

Measured: normalized growth

CC(C)NCC(O)c1ccc2ccccc2c1 (stereo not drawn)
inactive: locus YAL013W, strain DEP1, stronger effect = lower value 1.02 | locus YAL021C, strain ccr4, stronger effect = lower value 0.992 | locus YAL026C, strain drs2, stronger effect = lower value 1.01 | locus YAL030W, strain snc1, stronger effect = lower value 1 | locus YBL061C, strain skt5, stronger effect = lower value 0.998 | locus YBR009C, strain hhf1, stronger effect = lower value 0.985 | locus YBR021W, strain FUR4, stronger effect = lower value 1.02 | locus YBR023C, strain chs3, stronger effect = lower value 1 | locus YBR171W, strain sec66, stronger effect = lower value 1 | locus YBR229C, strain ROT2, stronger effect = lower value 1.01 | locus YBR231C, strain swc5, stronger effect = lower value 0.99 | locus YBR279W, strain paf1, stronger effect = lower value 0.998 | locus YCL011C, strain gbp2, stronger effect = lower value 1 | locus YCL016C, strain dcc1, stronger effect = lower value 1 | locus YCL029C, strain bik1, stronger effect = lower value 0.999 | locus YCL061C, strain MRC1, stronger effect = lower value 1.01 | locus YCL069W, strain vba3, stronger effect = lower value 1 | locus YCR088W, strain abp1, stronger effect = lower value 1.01 | locus YDL005C, strain med2, stronger effect = lower value 0.999 | locus YDL035C, strain GPR1, stronger effect = lower value 1.02 | locus YDL040C, strain nat1, stronger effect = lower value 0.987 | locus YDL074C, strain BRE1, stronger effect = lower value 1.04 | locus YDL101C, strain DUN1, stronger effect = lower value 1.01 | locus YDL134C, strain PPH21, stronger effect = lower value 1.02 | locus YDL185W, strain tfp1, stronger effect = lower value 1 | locus YDL192W, strain arf1, stronger effect = lower value 1 | locus YDR001C, strain nth1, stronger effect = lower value 1 | locus YDR069C, strain doa4, stronger effect = lower value 0.987 | locus YDR101C, strain arx1, stronger effect = lower value 1.01 | locus YDR137W, strain rgp1, stronger effect = lower value 0.987 | locus YDR159W, strain sac3, stronger effect = lower value 0.971 | locus YDR162C, strain NBP2, stronger effect = lower value 1.03 | locus YDR195W, strain ref2 0.966 | locus YDR297W, strain sur2, stronger effect = lower value 0.998 | locus YDR318W, strain mcm21, stronger effect = lower value 0.992 | locus YDR334W, strain swr1, stronger effect = lower value 1 | locus YDR335W, strain msn5, stronger effect = lower value 0.999 | locus YDR388W, stronger effect = lower value 0.994 | locus YDR392W, strain spt3, stronger effect = lower value 0.918 | locus YDR502C, strain sam2, stronger effect = lower value 0.995 | locus YEL003W, strain gim4, stronger effect = lower value 1.01 | locus YEL037C, strain rad23, stronger effect = lower value 1 | locus YEL061C, strain CIN8 (second series), stronger effect = lower value 0.996 | locus YEL061C, strain CIN8, stronger effect = lower value 1 | locus YER015W, strain faa2, stronger effect = lower value 0.992 | locus YER016W, strain bim1, stronger effect = lower value 0.997 | locus YER110C, stronger effect = lower value 0.994 | locus YER111C, strain swi4, stronger effect = lower value 1 | locus YER155C, strain BEM2 (second series), stronger effect = lower value 0.998 | locus YER155C, strain BEM2, stronger effect = lower value 1.01 | locus YER167W, strain BCK2, stronger effect = lower value 1.01 | locus YFR010W, strain ubp6, stronger effect = lower value 1 | locus YGL078C, strain dbp3, stronger effect = lower value 0.992 | locus YGL086W, strain mad1, stronger effect = lower value 1 | locus YGL167C, strain pmr1, stronger effect = lower value 1 | locus YGL173C, strain kem1, stronger effect = lower value 0.999 | locus YGL227W, strain vid30, stronger effect = lower value 0.992 | locus YGL240W, strain doc1, stronger effect = lower value 0.995 | locus YGL248W, strain PDE1, stronger effect = lower value 1.01 | locus YGL253W, strain hxk2, stronger effect = lower value 0.998 | locus YGR135W, strain pre9, stronger effect = lower value 0.983 | locus YGR252W, strain gcn5, stronger effect = lower value 0.973 | locus YHR013C, strain ard1, stronger effect = lower value 0.952 | locus YHR027C, strain rpn1, stronger effect = lower value 1 | locus YHR030C, strain SLT2, stronger effect = lower value 1.01 and 1.02 | locus YHR079C, strain IRE1 (second series), stronger effect = lower value 0.99 | locus YHR079C, strain IRE1, stronger effect = lower value 1.02 | locus YHR094C, strain hxt1, stronger effect = lower value 0.99 | locus YHR129C, strain ARP1, stronger effect = lower value 1.02 | locus YHR142W, strain chs7, stronger effect = lower value 1 | locus YHR200W, strain rpn10, stronger effect = lower value 0.994 | locus YIL066C, strain RNR3, stronger effect = lower value 1.02 | locus YIL073C, strain SPO22, stronger effect = lower value 1.01 | locus YIL125W, strain kgd1, stronger effect = lower value 0.999 | locus YIR030C, strain dcg1, stronger effect = lower value 0.998 | locus YJL092W, strain hpr5, stronger effect = lower value 1.01 | locus YJL095W, strain BCK1 (second series), stronger effect = lower value 0.999 | locus YJL095W, strain BCK1, stronger effect = lower value 1.02 and 1.03 | locus YJL115W, strain asf1, stronger effect = lower value 0.996 | locus YJL129C, strain trk1, stronger effect = lower value 1.01 | locus YJL134W, strain LCB3, stronger effect = lower value 1 | locus YJL154C, strain vps35, stronger effect = lower value 0.992 | locus YJL164C, strain tpk1, stronger effect = lower value 1 | locus YJL166W, strain qcr8, stronger effect = lower value 1 | locus YJL168C, strain set2, stronger effect = lower value 0.991 | locus YJL187C, strain SWE1 (second series), stronger effect = lower value 1.03 | locus YJL187C, strain SWE1, stronger effect = lower value 1 | locus YJR043C, strain POL32, stronger effect = lower value 1.05
